Assay results: PubChem BioAssay (NCI)
Compounds without any hit were thinned out: in the full panel of roughly 79,000, 15% have a hit. Calls of active or inactive are those of the source. Cut-off read from the data, not from the text of the source: active = growth inhibition above about 70%; inactive = the rest.

Test: NCI Yeast Anticancer Drug Screen. Data for the mlh1 rad18 strain (AID 175)
Conditions: S. cerevisiae mlh1 rad18 strain growth inhibition; at 50.0 µM (retest, dose inferred, filed as 5.0); hits give high values
How it was run: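 Vehicle-treated cultures served as the reference for growth inhibition in a yeast strain carrying DNA damage repair alterations exposed to each compound.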

SMILES	growth inhibition
C=C(CCC(C)C1CCC2(C)C3=C(CC(O)C12C)C1(C)CCC(O)C(C)(C)C1CC3)C(C)C(=O)O (stereo not given)	95% (active)
CC(=O)O[C@H]1CC[C@]2(C)C3=CC[C@]4(C)[C@@H](C(C)=O)CC[C@H]4[C@@]34C=C[C@]2(C1)C1C(=O)OC(=O)C14 (stereo not given in full)	-26% (inactive)
CCC1(c2ccc(N3C(=O)c4ccccc4C3=O)cc2)CCC(=O)NC1=O (stereo not given)	-25% (inactive)
O=C(NNS(=O)(=O)c1ccccc1)Nc1ccccc1	15% (inactive)
CCN(CC)CCNc1c(C)ccc2cccnc12	8% (inactive)
CCOC(=O)CCC(NC(=O)c1ccc(NC(OC)c2nc3cc(C(F)(F)F)ccc3nc2-c2ccccc2)cc1)C(=O)OCC (stereo not given)	92% (active)
CCCC(O)C[N+](=O)[O-] (stereo not given)	14% (inactive)
O=C(Nc1cccc(Br)c1)Oc1cccc2cccnc12	98% (active)
C=C1CC(C)(COc2ccc3c(C)c(C)c(=O)oc3c2C)OC1=O (stereo not given)	94% (active)
Cc1cc(Br)c(N2C3=C(CC4=C2CCCC4=O)C(=O)CCC3)c(Br)c1	97% (active)
CCN(CC)CC(O)CNc1ccc(C)c2sc3ccccc3c(=O)c12 (stereo not given)	99% (active)
COC1/C=C/OC2(C)Oc3c(C)c(O)c4c(c3C2=O)C(=O)C=C(NC(=O)/C(C)=C\C=C\C(C)C(OC=O)C(C)C(O)C(C)C(OC(C)=O)C1C)C4=O (stereo not given)	27% (inactive)
OC(c1cc2ccccc2o1)c1cc2ccccc2s1 (stereo not given)	94% (active)
Nc1nnc(-c2cc([N+](=O)[O-])cc([N+](=O)[O-])c2)o1	3% (inactive)
CC1SC(=S)N(c2ccc(Cl)cc2)C1=O (stereo not given)	69% (inactive)
